Assay outcomes as filed in PubChem.
Sampled rows, rich in hits. Any-hit rate of the full collection: about 8.2%.
KB-V1 MDR tox – qHTS assay for MDR1-selective chemotherapeutics: Primary screen using the drug-selected MDR subline cells KB-V1; KB-V1 MDR cells viability, CellTiter-Glo, 72 h; Potency, µM (titrated, usually from 46.1 µM), hits mostly cytotoxic; 400,000 compounds, 3.4% hits; AID 1347076, 2019; further: on the % scale 0 is the no-effect control and ±100 the full control effect; nearly all actives have a fitted effect of over 60% in size
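Drug-selected KB-V1 cells, grown in DMEM lacking phenol red with 10% FBS, receive compound titrations; after three days at 37 degrees C, surviving cell ATP is quantified by CellTiter-Glo luminescence and responses normalized and curve-fitted.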
ELG1 DNA repair – qHTS screen for small molecules that inhibit ELG1-dependent DNA repair in human embryonic kidney (HEK293T) cells expressing luciferase-tagged ELG1. HEK293T ELG1-luciferase reporter, luminescence, 16 h; DNA damage induced by 5-fluorouridine. AID 504467, 2011. 330,000 compounds, 2.3% hits. Potency, µM (doses to about 46.1 µM), without a hit: at the top dose activity change, negative = inhibition, most hits filed as inhibitors; further: on the % scale 0 is the no-effect control and ±100 the full control effect; nearly all actives have a fitted effect of over 55% in size
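Step one: seed 2,000 cells per well. Step two: pin-transfer compound or DMSO alongside 5-fluorouridine. Step three: incubate 16 hr, 37 °C, 5% CO2. Step four: add ONE-Glo, wait 30 min, read luminescence.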
KB-3-1 cytotox – qHTS assay for MDR1-selective chemotherapeutics: Primary screen using the parental adenocarcinoma cell KB-3-1; AID 1347075, 2019; Potency, µM (series often up to 46.1 µM), usual class: cytotoxic; 400,000 compounds, 1.4% hits; KB-3-1 viability, CellTiter-Glo ATP luminescence, 72 h; further: on the % scale 0 is the no-effect control and ±100 the full control effect; nearly all actives have a fitted effect of over 60% in size
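Multi-concentration cytotoxicity screen in KB-3-1 cells grown in DMEM lacking phenol red with 10% FBS. After 72 h at 37 °C with compound, ATP-dependent luminescence was recorded.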
MCF10A rerep – A quantitative high throughput screen for small molecules that induce DNA re-replication in MCF 10a normal breast cells. MCF 10A DNA re-replication, Hoechst nuclear intensity, 48 h. Potency, µM (doses to about 46.1 µM), for the others: at the highest dose activity, positive = re-replication, usual class: activators. 350,000 compounds, 2.9% hits; further: % of control where 0% means no effect; nearly all actives have a fitted effect of over 50% in size
SW480 rerep – A quantitative high throughput screen for small molecules that induce DNA re-replication in SW480 colon adenocarcinoma cells; SW480 DNA re-replication, Hoechst DNA content imaging, 48 h; Potency, µM (series often up to 46.1 µM), inactives show top-dose re-replication activation, most hits filed as activators; 340,000 compounds, 1.8% hits; AID 624297, 2012; further: % of control where 0% means no effect; nearly all actives have a fitted effect of over 55% in size
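SW480 cells exposed to compounds for 48 hr at 37 C, 5% CO2, then Hoechst-stained 40 min. Nuclear DNA content imaged by fluorescence scanning (405 nm excitation, 500-530 nm emission); re-replication scored as increased high-intensity nuclei.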
An asterisk follows results filed as active; i = inactive; ? = inconclusive; · = no result given; [ ] = dose if it differs, or a comment. The call rests on the fitted dose curve; in most records, active means well fitted curve in the direction sought with a large enough effect; inconclusive means small, poorly fitted or top-dose-only effect, or another doubt; inactive means no such curve, though single readings can be large; an effect the other way counts as inactive or inconclusive. Potency means the concentration at half of the fitted maximal effect.

SMILES	KB-V1 MDR tox	ELG1 DNA repair	KB-3-1 cytotox	MCF10A rerep	SW480 rerep
COc1ccc(NC(=O)c2c(C)nn(Cc3ccccc3)c2Cl)cc1S(=O)(=O)N1CCOCC1	i	?	i	2.06µM*	13.7%
COc1cccc(/C=N/NC(=O)c2nc(-c3ccccc3)cc(-c3ccccc3)n2)c1O	?	?	?	6.9%	8.2µM*
CCn1c(SCC(O)c2ccccc2)nnc1-c1ccccc1 (centres undefined)	i	?	i	15.5%	0.1%
COc1ccc(-n2cnc3c(sc4nccc(N(C)C)c43)c2=O)cc1	i	?	i	-2.6%	-2.5%
Cc1ccc(-n2c(-c3ccc(Br)cc3)c[n+]3c2CCc2ccc4cccnc4c2-3)cc1	?	?	2.59µM*	?	15.3%
O=C(Nc1ccc(OCC(F)(F)C(F)F)c(C(F)(F)F)c1)c1ccccc1	?	·	i	?	-3.9%
COc1ccc(-c2cc3nc(C4CCN(C(=O)OC(C)(C)C)CC4)c(C(=O)Nc4cc(Cl)cc(Cl)c4)cn3n2)cc1	i	·	i	·	·
COc1ccc(S(=O)(=O)n2nc(OC(=O)c3cccs3)cc2N)cc1	i	-15.2%	i	6.3%	-4.3%
O=C(Oc1ccccc1Cl)c1ccccc1	·	·	·	16.4µM*	15.0%
COC(=O)c1sccc1NS(=O)(=O)c1ccc(OC)cc1	18.4µM*	?	i	12.8%	?
COc1ccc(NC(=O)c2ccc3c(c2)NC(=O)CS3)cc1S(=O)(=O)Nc1ccc(Br)cc1	i	11.6µM*	i	0.8%	14.2%
CCc1ccc(NC(=O)C2CCN(c3ncnc4c3nc3n4CCCCC3)CC2)cc1	i	2.59µM*	i	15.1%	-7.0%
COc1ccc(OC)c2c1C(=O)c1ccccc1C2=O	i	0.6%	i	10.8%	1.5%
O=[N+]([O-])c1ccc(N/N=C/c2ccc[nH]2)cc1	?	28.3%	i	21.8%	19.2%
COc1ccc(CN2C(=O)N(c3cccc(C)c3)C(=O)C2CC(=O)Nc2ccc(F)cc2)cc1OC (centres undefined)	i	·	i	·	·
COc1ccc(N(C2=NCCCS2)S(=O)(=O)c2ccc(C(C)(C)C)cc2)cc1	i	3.5%	i	-13.8%	6.5%
Cn1c(=O)c2[nH]c(Cc3ccsc3)nc2n(C)c1=O	i	·	i	1.8%	8.8%
N#CC(=C(O)COC(=O)c1ccc2c(c1)OCCO2)c1nc2ccccc2[nH]1	i	·	i	?	?
COc1ccc(C(=O)/C=C/c2ccc(N(C)C)cc2)c(OC)c1	?	13.0%	?	16.4µM*	?
COC(=O)c1ccc(-c2ccc(F)cc2)nc1C	i	?	i	-5.6%	29.1µM*
Fc1ccc(-c2ccc3nccn3c2)cc1Cl	i	·	i	·	·
COc1cc(NC(=O)COC(=O)/C=C/c2c(C)nn(-c3ccc(F)cc3)c2Cl)cc(OC)c1	i	?	i	-3.1%	1.5%
COc1cc(/C=C2\SC(=S)N(CCC(=O)Nc3ccccc3)C2=O)cc(OC)c1OC	i	?	i	18.4µM*	-55.8%
COc1ccc(NC(=O)NC2COc3ccccc3C2)c(OC)c1 (centres undefined)	i	·	i	·	·
CC(C)CC(=O)/C(=C/c1ccc(N(C)C)cc1)n1cncn1	i	7.1%	i	-0.9%	-1.3%
SMILES	KB-V1 MDR tox	ELG1 DNA repair	KB-3-1 cytotox	MCF10A rerep	SW480 rerep
COc1ccccc1-c1cc(NC(C)=O)c2ncc(-c3cccc(C(C)=O)c3)n2c1	i	·	?	·	·
CC(=O)OCC(=O)[C@@]1(O)CCC2C3CCC4=CC(=O)CC[C@]4(C)C3=CC[C@@]21C (some centres undefined)	·	·	·	-2.7%	-4.4%
N#C/C(=C\c1ccc(-c2ccc([N+](=O)[O-])cc2)o1)C(=O)Nc1nc(-c2cccs2)cs1	?	-11.3%	i	5.1%	-2.1%
COc1ccc(C=O)cc1OS(=O)(=O)c1ccc(NC(C)=O)cc1	i	?	i	?	18.4µM*
Nc1ncc(-c2ccccc2)c(-c2ccc(OCc3ccccc3)cc2O)n1	i	0.0%	?	20.6µM*	?
COC(=O)c1c(NC(=O)c2ccco2)sc2c1C(C(=O)OC)CC2 (centres undefined)	18.4µM*	?	i	23.3%	14.7%
C=CC[C@@H](Cc1ccc(F)cc1)C(=O)OC[C@@H]1CCCN1C(=O)[C@H](CC=C)CC(=O)N(CCO)Cc1ccccc1	20.6µM*	?	?	0.7%	0.8%
CNC(=S)N(CCc1c(C)[nH]c2ccc(Cl)cc12)Cc1cc(OC)c(OC)c(OC)c1	?	?	?	?	25.9µM*
COc1cccc(OC)c1C(=O)OCc1c(-c2ccccc2)ncc2ccccc12	i	?	i	24.1%	0.8%
Cc1cc(C)nc(NC(=NCCc2c[nH]c3ccccc23)NC(=O)Nc2ccccc2)n1	i	14.6µM*	i	25.9µM*	?
COc1ccc(C(=O)C[C@@H]2OC[C@H](C(C)C)N2S(=O)(=O)c2ccc(C)cc2)cc1OC	20.6µM*	·	i	·	·
CC(C)CC(C(=O)NCC1CCN(Cc2ccc(F)cc2)CC1)N1Cc2ccccc2C1=O (centres undefined)	i	·	i	·	·
CCN1CCN(S(=O)(=O)c2ccc(C(C)(C)C)cc2)CC1	i	-8.4%	i	?	23.1µM*
CC1=NNC(=O)C1CC(=O)N/N=C/C=C/c1ccccc1 (centres undefined)	i	2.4%	i	2.4%	-9.7%
Cc1cc(NC(=O)c2ccc(F)c(S(=O)(=O)N3CCCCC3)c2)no1	·	?	·	3.2%	-11.9%
Cn1nc(C(=O)NC2CCCC2)c2ccccc2c1=O	i	?	i	2.8%	-12.9%
CSc1cccc(NC(=O)C2CCN(S(=O)(=O)c3ccc(F)cc3)CC2)c1	i	·	i	?	0.3%
O=C(COc1ccc(C(=O)c2ccc(F)cc2)cc1)NCc1ccc(F)cc1	9.2µM*	?	4.11µM*	1.46µM*	14.6µM*
